The record followed here is the antibiotic and cytotoxicity screens of Wong et al. (2023).

Molecules are shown by their SMILES. Screen size: about 39,000 compounds; about 3,300 (8.5%) were called active. For the sample, actives were picked, then their nearest neighbours and some compounds at random.

The subject of this assay is HepG2. Kind of assay: cytotoxicity call (relative viability < 0.9). The note with it: 10 µM.
As to `C[C@@H]1CN([C@@H](C)CO)C(=O)Cc2cc(NC(=O)CCCCCC(=O)Nc3ccccc3N)ccc2O[C@@H]1CN(C)C(=O)Nc1ccc(F)cc1`, the cytotoxicity call was “inactive”.

Turning to `CCOC(=O)C(C)(C)Oc1ccc(Cl)cc1`, the cytotoxicity call is “inactive”.

Turning to `COc1ccc(S(=O)(=O)N(C)C[C@H]2Oc3cc(C#CC4CC4)ccc3S(=O)(=O)N([C@H](C)CO)C[C@@H]2C)cc1`, the cytotoxicity call is “inactive”.

Take `C[C@@H]1CN([C@H](C)CO)S(=O)(=O)c2ccc(Br)cc2O[C@H]1CN(C)Cc1cccc(C(=O)O)c1`: the cytotoxicity call is “inactive”.

As to `C[C@@H]1CN([C@@H](C)CO)C(=O)c2cc(C#C[C@@H](C)O)cnc2O[C@H]1CN(C)Cc1cncnc1`, the cytotoxicity call was “inactive”.

Take `C[C@H]1O[C@@H](n2cc(F)c(=O)[nH]c2=O)[C@H](O)[C@@H]1O`: the cytotoxicity call is “inactive”.

In the case of `C[C@@H]1CCCCO[C@H](CN(C)S(=O)(=O)c2cccs2)[C@@H](C)CN([C@@H](C)CO)C(=O)c2cc(NS(=O)(=O)c3cn(C)cn3)ccc2O1`, the cytotoxicity call was “inactive”.

On to `C[C@@H]1CN([C@@H](C)CO)C(=O)c2cc(NC(=O)Nc3ccc4c(c3)OCO4)ccc2O[C@@H]1CN(C)Cc1ccc(-c2ccccc2)cc1`, for which the cytotoxicity call was “active”.

On to `O=C1O[C@H](c2ccccc2)[C@H](c2ccccc2)N2[C@H]1[C@@H](C(=O)Nc1nc3ccccc3s1)[C@]1(C(=O)Nc3ccc(C#CCCO)cc31)[C@H]2c1ccc(OCCO)cc1`, for which the cytotoxicity call was “inactive”.

`COc1ccc(NC(=O)Nc2ccc3c(c2)C(=O)N([C@H](C)CO)C[C@@H](C)[C@@H](CN(C)S(=O)(=O)c2ccccc2)OCCCC[C@H](C)O3)cc1`: the cytotoxicity call was “inactive”.

On to `C[C@@H]1CN([C@H](C)CO)C(=O)c2cc(NS(=O)(=O)c3ccccc3)ccc2O[C@@H](C)CCCCO[C@H]1CN(C)S(=O)(=O)c1ccc(Cl)cc1`, for which the cytotoxicity call was “active”.

For the molecule `C[C@H](CO)N1C[C@H](C)[C@@H](CN(C)S(C)(=O)=O)Oc2ccc(NC(=O)NC3CCCCC3)cc2C1=O`, the cytotoxicity call was “inactive”.

On to `C[C@@H]1CN([C@H](C)CO)C(=O)Cc2cc(NC(=O)CCCCCC(=O)Nc3ccccc3N)ccc2O[C@H]1CN(C)S(=O)(=O)c1cn(C)cn1`, for which the cytotoxicity call is “inactive”.

Consider `C[C@H]1CN([C@@H](C)CO)S(=O)(=O)c2ccc(Br)cc2O[C@@H]1CN(C)C(=O)c1cnccn1`, for which the cytotoxicity call was “inactive”.

Regarding `C[C@H](CO)N1C[C@H](C)[C@H](CN(C)Cc2ccc(Cl)c(Cl)c2)OCCCC[C@H](C)Oc2ccc(NC(=O)Nc3ccc(C(F)(F)F)cc3)cc2C1=O`, the cytotoxicity call was “active”.

On to `CO[C@@H](CN(C)S(=O)(=O)c1cccc(Cl)c1)[C@H](C)CN([C@@H](C)CO)S(=O)(=O)c1ccc(Cl)cc1`, for which the cytotoxicity call was “inactive”.

For the molecule `O=C(C[C@@H]1CC[C@@H](NC(=O)Cc2ccccn2)[C@@H](CO)O1)NCCc1ccncc1`, the cytotoxicity call was “inactive”.

For `C[C@@H]1CCCCO[C@H](CN(C)Cc2ccc3c(c2)OCO3)[C@@H](C)CN([C@@H](C)CO)C(=O)c2cc(NC(=O)CCC(F)(F)F)ccc2O1`, the cytotoxicity call is “inactive”.

For `C[C@@H]1CN([C@@H](C)CO)C(=O)c2cc(NC(=O)Cn3cnnn3)ccc2O[C@H]1CN(C)Cc1ccc(C(=O)Nc2ccccc2N)cc1`, the cytotoxicity call is “inactive”.

As to `CC(C)=CCCC(C)=CCOc1ccc2ccc(=O)oc2c1`, the cytotoxicity call was “inactive”.

Regarding `C[C@H](CO)N1C[C@H](C)[C@@H](CN(C)S(=O)(=O)c2cn(C)cn2)Oc2c(NC(=O)CCCN(C)C)cccc2C1=O`, the cytotoxicity call is “inactive”.

On to `Cc1noc(C)c1S(=O)(=O)Nc1ccc2c(c1)C(=O)N([C@H](C)CO)C[C@H](C)[C@@H](CN(C)C(=O)Nc1ccccc1)OCCCC[C@H](C)O2`, for which the cytotoxicity call is “inactive”.

Take `C=CC1=C(C)c2cc3[nH]c(cc4nc(cc5[nH]c(cc1n2)c(C)c5CCC(=O)O)C(CCC(=O)O)=C4C)c(C)c3C=C`: the cytotoxicity call was “active”.

Turning to `C[C@@H]1CN([C@H](C)CO)C(=O)c2cc(NC(=O)Nc3ccc(C(F)(F)F)cc3)ccc2O[C@@H]1CN(C)Cc1ccc(C(F)(F)F)cc1`, the cytotoxicity call was “active”.

As to `C[C@@H]1CCCCO[C@H](CN(C)CC2CC2)[C@@H](C)CN([C@H](C)CO)C(=O)c2cc(NC(=O)Nc3ccccc3)ccc2O1`, the cytotoxicity call is “inactive”.

For `C[C@H]1CN([C@@H](C)CO)C(=O)c2cccc(NC(=O)c3nc4ccccc4s3)c2O[C@@H]1CN(C)C(=O)Nc1cccc2ccccc12`, the cytotoxicity call was “inactive”.

For the molecule `C[C@H]1CN([C@@H](C)CO)C(=O)CCCn2cc(nn2)CO[C@H]1CN(C)C(=O)Nc1ccccc1C(F)(F)F`, the cytotoxicity call is “inactive”.

Regarding `O=C(C[C@@H]1CC[C@@H]2[C@H](COC[C@@H](O)CN2C(=O)c2cccnc2)O1)NCc1ccc(-c2ccccc2)cc1`, the cytotoxicity call was “inactive”.

With `C[C@H](CO)N1C[C@H](C)[C@@H](CN(C)Cc2ccc(Cl)c(Cl)c2)Oc2ccc(NC(=O)Nc3ccc(C(F)(F)F)cc3)cc2C1=O`, the cytotoxicity call was “active”.

As to `COc1ccc(S(=O)(=O)Nc2ccc3c(c2)CC(=O)N([C@@H](C)CO)C[C@@H](C)[C@@H](CN(C)CC2CC2)O3)cc1`, the cytotoxicity call was “inactive”.

Take `C[C@H](CO)N1C[C@H](C)[C@H](CN(C)C(=O)Nc2ccc(C(F)(F)F)cc2)Oc2ccc(NC(=O)Nc3ccc(C(F)(F)F)cc3)cc2CC1=O`: the cytotoxicity call is “active”.

For the molecule `C[C@H]1CN([C@@H](C)CO)C(=O)c2cc(NS(=O)(=O)c3ccc(Cl)cc3)ccc2O[C@H]1CN(C)Cc1ccc(C(=O)Nc2ccccc2N)cc1`, the cytotoxicity call was “inactive”.

`CCC(=O)c1ccc(Cl)s1`: the cytotoxicity call is “inactive”.

As for `COc1ccc2[nH]cc(CCNC(C)=O)c2c1`, the cytotoxicity call is “inactive”.

Consider `C[C@@H]1CN([C@H](C)CO)C(=O)c2cc(-c3cccnc3)cnc2O[C@@H]1CN(C)Cc1ccc(Oc2ccccc2)cc1`, for which the cytotoxicity call was “inactive”.

Turning to `C[C@H]1CN([C@@H](C)CO)C(=O)c2cc(NC(=O)Nc3cccc4ccccc34)ccc2O[C@@H]1CN(C)Cc1ccc2c(c1)OCO2`, the cytotoxicity call is “inactive”.

In the case of `C[C@H](CO)N1C[C@H](C)[C@H](CN(C)Cc2ccc(C(F)(F)F)cc2)Oc2ccc(NC(=O)Nc3ccc(F)cc3)cc2CC1=O`, the cytotoxicity call was “active”.

With `COc1ccc(S(=O)(=O)N(C)C[C@@H]2Oc3c(NC(=O)C4CC4)cccc3C(=O)N([C@H](C)CO)C[C@H]2C)cc1`, the cytotoxicity call was “inactive”.

For `CCC(=O)OC1(C(=O)SCF)C(C)CC2C3CC(F)C4=CC(=O)C=CC4(C)C3(F)C(O)CC21C` (stereo not drawn), the cytotoxicity call is “inactive”.

On to `NCCc1ccc(O)c(O)c1`, for which the cytotoxicity call is “inactive”.

As to `NC(=O)NCC#Cc1ccc2c(c1)[C@]1(C(=O)N2)[C@H](c2ccccc2OCCO)N2[C@H](c3ccccc3)[C@H](c3ccccc3)OC(=O)[C@H]2[C@@H]1C(=O)O`, the cytotoxicity call is “inactive”.

Take `CC(C)OC[C@H]1Cn2c(nc3c2c(=O)n(C)c(=O)n3C)O1`: the cytotoxicity call was “inactive”.

Consider `NCC[S@@](=O)c1c(-c2ccc(F)cc2)[nH]c2ccccc12`, for which the cytotoxicity call was “inactive”.

With `COc1ccc2c3c(n(c2c1)C)[C@@H](CO)N(Cc1cc(cc(c1)OC)OC)C[C@]13CN(C1)S(=O)(=O)c1cn(cn1)C`, the cytotoxicity call was “inactive”.

Consider `Cc1cc(O[C@@H](CCC(F)(F)F)c2ccc(C(=O)NCCC(=O)O)cc2)cc(C)c1-c1ccc(C(C)(C)C)cc1`, for which the cytotoxicity call is “inactive”.

For `C[C@@H]1CCCCO[C@@H](CN(C)C(=O)Nc2ccc(F)cc2)[C@@H](C)CN([C@@H](C)CO)C(=O)c2cc(NC(=O)C3CCCCC3)ccc2O1`, the cytotoxicity call is “inactive”.

Consider `NS(=O)(=O)c1ccc(O)c([N+](=O)[O-])c1`, for which the cytotoxicity call is “inactive”.

In the case of `CC(COc1ccccc1)N(CCCl)Cc1ccccc1.Cl` (stereo not drawn), the cytotoxicity call was “inactive”.

`Nc1ncnc2c1ncn2[C@@H]1O[C@H](COP(=O)(O)OP(=O)(O)OP(=O)(O)OP(=O)(O)OC[C@H]2O[C@@H](n3cnc4c(N)ncnc43)[C@H](O)[C@@H]2O)[C@@H](O)[C@H]1O`: the cytotoxicity call was “active”.

Turning to `Cc1ccc(S(=O)(=O)Nc2ccc3c(c2)C(=O)N([C@H](C)CO)C[C@@H](C)[C@H](CN(C)Cc2ccc(C(F)(F)F)cc2)O3)cc1`, the cytotoxicity call was “active”.

As to `C[C@@H]1CCCCO[C@H](CN(C)Cc2ccc(C(=O)Nc3ccccc3N)cc2)[C@@H](C)CN([C@H](C)CO)C(=O)c2cc(N(C)C)ccc2O1`, the cytotoxicity call was “inactive”.

On to `COc1ccc(S(=O)(=O)Nc2ccc3c(c2)C(=O)N([C@H](C)CO)C[C@@H](C)[C@@H](CN(C)S(=O)(=O)c2ccc(C)cc2)O3)cc1`, for which the cytotoxicity call is “inactive”.

For the molecule `C[C@H](CO)N1C[C@H](C)[C@H](CN(C)Cc2ccc(C(F)(F)F)cc2)Oc2ccc(NC(=O)Nc3ccc(F)cc3)cc2C1=O`, the cytotoxicity call is “inactive”.

For `C[C@@H]1CN([C@H](C)CO)C(=O)c2cccc(NC(=O)Nc3ccc(C(F)(F)F)cc3)c2O[C@@H]1CN(C)C(=O)Nc1cccc2ccccc12`, the cytotoxicity call was “inactive”.

As for `COc1ccc(NC(=O)N(C)C[C@H]2Oc3ccc(NC(=O)CCN4CCOCC4)cc3C(=O)N([C@H](C)CO)C[C@@H]2C)cc1`, the cytotoxicity call is “inactive”.

As for `C[C@H]1CN([C@@H](C)CO)S(=O)(=O)c2ccc(C#Cc3ccncc3)cc2O[C@H]1CN(C)S(=O)(=O)c1ccc(F)cc1`, the cytotoxicity call was “active”.

As for `C[C@H]1CN([C@@H](C)CO)C(=O)Cc2cc(NC(=O)Nc3ccc(C#N)cc3)ccc2O[C@H]1CN(C)S(=O)(=O)c1ccc(Oc2ccccc2)cc1`, the cytotoxicity call is “inactive”.

Turning to `C[C@@H]1CCCCO[C@@H](CN(C)C(=O)Cc2ccccc2)[C@@H](C)CN([C@@H](C)CO)C(=O)c2cc(NS(=O)(=O)c3ccc(Cl)cc3)ccc2O1`, the cytotoxicity call is “inactive”.

With `C[C@@H]1CN([C@H](C)CO)C(=O)c2cc(NC(=O)CCC(F)(F)F)ccc2O[C@@H]1CN(C)C(=O)Nc1ccc(C(F)(F)F)cc1`, the cytotoxicity call was “inactive”.

Regarding `CCCNC(=O)Nc1ccc2c(c1)OC[C@H](C)N(C(=O)C1CCOCC1)C[C@H](C)[C@H](OC)CN(C)C2=O`, the cytotoxicity call is “inactive”.

As to `COc1ccc(S(=O)(=O)Nc2ccc3c(c2)C(=O)N([C@H](C)CO)C[C@@H](C)[C@@H](CN(C)C(=O)CCC(F)(F)F)OCCCC[C@H](C)O3)cc1`, the cytotoxicity call was “inactive”.

`C[C@@H]1CCCCO[C@H](CN(C)CC2CC2)[C@H](C)CN([C@@H](C)CO)C(=O)c2cc(NC(=O)Nc3cccc4ccccc34)ccc2O1`: the cytotoxicity call is “inactive”.

Regarding `O=C(CC1CC1)NCc1cnc2n1CCNCC2`, the cytotoxicity call was “inactive”.
